Drawing on PubChem BioAssay, this text covers activity remaining for 4 molecules.

A number with no mark means an inactive call. No rule for the calls is given here.

The test concerns Aerobactin synthetase IucA (Klebsiella pneumoniae hvKP1). In words: Biochemical IucA enzyme inhibition primary screen of the Spectrum library (AID 1346200).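 Also: 100% = wells without compound and 0% = wells lacking enzyme.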 The conditions noted are these: malachite green pyrophosphate, A620, at 8 µM, hits give low values.
For `CC(C)=CCc1c(O)cc2occ(-c3ccc4c(c3)OCO4)c(=O)c2c1O`, the activity remaining was 114%.

For `CC1=C2C(O)C(=O)OC3CC4C(C)(C)C(=O)C=C[C@]4(C)C(CC1)[C@]23C` (some centres undefined), the activity remaining was 109%.

As for `COc1c2occc2c(OC)c2c(=O)cc(C)oc12`, the activity remaining was 116%.

Turning to `C/C(=C\CO)CC[C@H](C)CCC[C@H](C)CCCC(C)C`, the activity remaining is 121%.
